High-throughput results from PubChem.
Most compounds without a hit are left out; they make up all but 3.6% or so of the library.
aSyn yeast inh: qHTS of alpha-syn Inhibitors; AID 652106, 2013; 370,000 compounds, 0.14% hits; Potency, µM (highest dose often 46.1 µM), for inactives: at the top dose growth rescue (activation), usual class: activators; Yeast expressing alpha-synuclein, growth rescue, BacTiter-Glo, 24 h; further: % of control where 0% means no effect; nearly all actives have a fitted effect of over 65% in size
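Galactose-induced alpha-syn yeast (OD600=0.02, raffinose-pregrown) + pinned cpd, 24 hr, 30 deg C; growth by BacTiter-Glo luminescence. Growth restoration scores as activation.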
TDP43 rescue: qHTS of TDP-43 Inhibitors | Potency, µM (highest dose often 46.1 µM), for inactives: top-dose growth rescue (activation), actives largely listed as activators | 410,000 compounds, 1.8% hits | TDP-43 expressing yeast growth rescue, BacTiter-Glo, 24 h; further: % of control where 0% means no effect; nearly all actives have a fitted effect of over 50% in size
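Readout is BacTiter-Glo luminescence of cell growth, so inhibitors register as activators. TDP-43-expressing yeast at OD600=0.02 in galactose medium, after raffinose pregrowth to mid-log, were incubated with compound for 24 hr at 30 deg C.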
MmCpn inh: Inhibitors of TCP-1 ring complex (TRiC) of Methanococcus maripaludis (MmCpn): qHTS; Chaperonin Mm-Cpn (Methanococcus maripaludis); 330,000 compounds, 0.031% hits; purified Mm-Cpn ATPase, ADP Transcreener TR-FRET; Potency, µM (series often up to 76.9 µM), without a hit: at the top dose activity, negative = inhibition, usual class: inhibitors; further: on the % scale 0 is the no-effect control and ±100 the full control effect; nearly all actives have a fitted effect of over 80% in size
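ATPase turnover read by TR-FRET ADP competition (Eu cryptate antibody/ADP-d2, 665/590 nm): 10uM ATP final, 25nM Mm-CPN final, 30 min 37degC after 10-min compound preincubation, pH 7.4 Tris/KCl/MgCl2/DTT buffer.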
FUS yeast rescue: qHTS for Suppressors of FUS Proteinopathy: Primary screen using FUS-linked yeast assay. S. cerevisiae FUS-expressing, growth rescue, OD600, 24 h. Potency, µM (top dose mostly 76.6 µM), hits mostly activators. 390,000 compounds, 0.24% hits;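 further: plate controls were DMSO vehicle for no effect and reference control for full effect; nearly all actives have a fitted effect of over 55% in size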
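Yeast FUS proteinopathy model; galactose-induced FUS (2%), starting OD 0.005. Cpds in dilution series, 24hr, 30C, 99% humidity. Abs 600 nm growth. Pos ctrl CP55940 (top 92uM final); neg ctrl DMSO.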
Abeta rescue: qHTS for compounds that reverse cellular toxicity of Amyloid beta (A-beta) peptide in yeast: Primary Screen; yeast expressing A-beta42, growth rescue, OD600, 48 h; response scale: 0% DMSO, 100% iron-clioquinol control; Potency, µM (series often up to 46.1 µM), actives largely listed as activators; 410,000 compounds, 0.063% hits; further: nearly all actives have a fitted effect of over 55% in size
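Growth rescue measured by 600 nm absorbance after 48 h yeast culture at 30 C with compound. Values normalized between DMSO and an equimolar ferric chloride plus clioquinol control.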
ClpP mod: qHTS Assay for Activators of ClpP | Potency, µM (top dose mostly 57.5 µM), for the others: at the top dose activity change, negative = active | purified B. subtilis ClpP, FRET peptide cleavage, 20 min | 340,000 compounds, 1.9% hits | ATP-dependent Clp protease proteolytic subunit (Bacillus subtilis (strain 168)), P80244 | AID 651965, 2013; active means well fitted falling curve with a large enough effect; inconclusive means small, poorly fitted or top-dose-only effect; inactive means no such curve, though single readings can be large or run the other way; further: the source files actives as falling curves though it sought activators and does not explain the sign; nearly all actives have a fitted effect of over 65% in size
Target sequence (P80244 whole entry, looked up): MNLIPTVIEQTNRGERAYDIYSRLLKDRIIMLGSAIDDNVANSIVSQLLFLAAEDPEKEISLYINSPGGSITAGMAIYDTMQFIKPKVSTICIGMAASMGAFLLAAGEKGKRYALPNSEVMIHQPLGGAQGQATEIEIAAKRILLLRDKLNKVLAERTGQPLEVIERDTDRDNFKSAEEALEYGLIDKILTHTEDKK
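Purified B. subtilis ClpP, 10 microg/mL final in Tris/HCl pH8 with KCl, BSA, glycerol and Tween-20, cleaved an Abz/nitrotyrosine-quenched decapeptide. Fluorescence (ex 320, em 430) was read at 0 and 20 min at room temperature. Delta was normalized to 5.8 microM ADEP and DMSO/no-enzyme controls.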
* = called active by the depositor; i = inactive; ? = inconclusive; · = no result given; [ ] = another dose, or the depositor's remark. Unless noted, the call rests on the fitted dose curve; in most records, active means well fitted curve in the direction sought with a large enough effect; inconclusive means small, poorly fitted or top-dose-only effect, or another doubt; inactive means no such curve, though single readings can be large; an effect the other way counts as inactive or inconclusive. Potency means the concentration at half of the fitted maximal effect.

SMILES | aSyn yeast inh | TDP43 rescue | MmCpn inh | FUS yeast rescue | Abeta rescue | ClpP mod
Cc1ccc(CNC(=O)COCc2cc(-c3ccc4c(c3)OCO4)on2)cc1 | · | 25.3% | · | i | i | -11.2%
O=C(O)/C(=C\c1ccc(Cl)c([N+](=O)[O-])c1)c1ccc(S(=O)(=O)N2CCCCC2)s1 | -0.2% | 1.9% | 0.9% | i | i | 28.2µM*
Cc1ccc(-c2nc3ccccc3[nH]2)cc1NC(=O)COc1ccccc1[N+](=O)[O-] | · | 8.3% | · | i | i | -1.3%
CCOC(=O)C1CCCN(C(=O)C2CCN(c3nnc(C)c4c(C)n(-c5ccccc5)nc34)CC2)C1 (stereo not drawn) | · | -13.7% | · | i | i | 3.7%
COc1ccc(CC(=O)N2CCN(c3cccc(C)c3C)CC2)cc1 | -1.5% | 11.2µM* | 2.8% | i | i | -2.7%
N#C/C(=C\c1ccc(OC(=O)c2cccs2)cc1)c1nc2ccccc2[nH]1 | -1.6% | 17.9% | -1.0% | · | i | 28.2µM*
FC(F)(F)c1cccc(NC(=S)NCc2ccccc2)c1 | -24.3% | 14.1µM* | 1.2% | i | ? | -0.6%
Cc1cccc(Cn2cc(C(=O)Nc3ccc(F)c(C(F)(F)F)c3)ccc2=O)c1 | · | 8.0% | · | i | i | -1.3%
COC(=O)c1ccc(NC(=S)NCCc2ccccc2C)cc1 | -14.1% | ? | 0.0% | · | i | 3.4%
CCOC(=O)[C@]12CCCCC/C=C\1N(CCc1ccc(Cl)cc1)C(=O)[C@H]2CC(=O)NCCCOC | · | · | · | i | · | ·
COc1ccc(C)cc1NC(=O)c1nn(-c2ccccc2)cc1OC | -10.7% | 15.8µM* | -2.0% | i | i | 1.3%
COc1ccccc1-c1sc2cc3c(cc2c1C#Cc1ccccn1)OCO3 | -34.6% | 18.2% | 31.6µM* | i | i | 4.5%
C=C1CCC2C(C)(C)[C@@H](O)CC[C@@]2(C)[C@@H]1COc1ccc2ccc(=O)oc2c1 (stereo partly drawn) | 17.8µM* | 12.1% | 1.7% | i | i | 4.1%
COC(=O)c1cc(=O)nc2sc(-c3cccs3)nn12 | 12.2% | 3.5% | 0.7% | i | i | 317.9%
Cc1cccc(C(=O)Nc2ccccc2C(=O)OCC(=O)Nc2ccc(C#N)cc2)c1 | 6.9% | 17.3% | 0.2% | · | i | 15.8µM*
CCNc1c(N)c(=O)oc2ccccc12 | -0.6% | -4.5% | -2.1% | i | i | -5.4%
COc1ccc(NC(=O)N2CCC(N(C)CCC(C)C)CC2)cc1OC | · | · | · | i | · | ·
CCN(CC)C(=O)[C@H]1C[C@H](CC(=O)NCC23CC4CC(CC(C4)C2)C3)C(=O)N2CCc3c([nH]c4ccc(Cl)cc34)[C@]12C | ? | 20µM* | -1.1% | i | i | -4.1%
COc1ccc2sc(-c3ccc(SC)cc3)c(C#CCO)c2c1 | -17.9% | 1.2% | ? | i | i | 4.3%
CCCCSc1cnn(-c2ccccc2)c(=O)c1SCCCC | -2.1% | -11.9% | 39.8µM* | i | i | -2.7%
Cc1cccc(Cl)c1NC(=O)N1CCCN(c2nc3ccc(Cl)cc3s2)CC1 | 5.2% | 20µM* | -3.1% | i | ? | 0.2%
CCc1ccc(/C=C2\SC(=S)N(CCCC(=O)N(CCO)c3ccccc3)C2=O)cc1 | 19.8% | 35.5µM* | · | 22.4µM* | i | -0.8%
O=C(Nc1ccccc1)OCCc1ccccc1 | -20.0% | 35.5µM* | · | i | i | -4.5%
COc1ccc(NC(=O)Cn2cc(S(=O)(=O)c3ccccc3)c(=O)c3cc(C)ccc32)cc1Cl | · | 10.8% | · | i | i | -9.0%
CCN(CC)CCCNC(=O)c1cn(C(C)c2ccccc2)nn1 (stereo not drawn) | · | · | · | i | · | ·
SMILES | aSyn yeast inh | TDP43 rescue | MmCpn inh | FUS yeast rescue | Abeta rescue | ClpP mod
CCc1ccc(OC)c(-c2csc(N)n2)c1 | -23.0% | 16.5% | -5.6% | i | i | ·
Cc1ccc(NC(=S)NCc2ccccc2)cc1C | 11.6% | 12.6µM* | · | i | i | 8.4%
Cc1nn(Cc2ccc(F)cc2)c2sc(C(=O)Nc3ccc(N4CCOCC4)cc3N3CCOCC3)cc12 | 10.0% | 14.1µM* | 1.2% | · | i | -14.2%
CCCN(CCC)c1cc(C)nc2nc(-c3ccc(C(C)(C)C)cc3)nn12 | · | 2.0% | · | i | i | -0.9%
CN(C)c1ncnc2c1C(c1ccccc1)C(C)(C)O2 (stereo not drawn) | 5.5% | 0.0% | · | · | i | 31.6µM*
Clc1ccc(-c2nnc3ccccn23)cc1 | 1.1% | 4.4% | 1.5% | i | i | 28.2µM*
O=C(N/N=C/c1cccc([N+](=O)[O-])c1O)c1cccs1 | 7.94µM* | 27.5% | -0.9% | · | i | -0.2%
Cc1cccc(OCCn2c(SCC(=O)O)nc3ccccc32)c1 | 0.5% | ? | · | i | i | -0.7%
COc1ccc(NC(C)(C)c2nnnn2-c2c(C)cccc2C)cc1 | 11.0% | 12.6µM* | -2.1% | i | i | ·
COc1ccc(CCNS(=O)(=O)c2cc(-c3cc(C)no3)ccc2OC)cc1OC | · | 3.1% | · | i | i | 0.9%
C(=N\Nc1nncc2ccccc12)/c1ccccc1 | 5.9% | 22.4µM* | -0.3% | i | i | 0.5%
COc1cc2c(C#N)c(N3CCCCC3)nc(N)c2c(N)n1 | 7.7% | ? | -7.9% | i | i | 28.2µM*
Cc1sc(NC(=O)c2ccco2)c(C(c2cccnc2)N2CCN(CCO)CC2)c1C (stereo not drawn) | -6.9% | 22.8% | 0.7% | i | i | -5.3%
Cc1nc2nc(SCC(=O)NCCc3ccc(Cl)cc3)nn2c(C)c1Cc1c(F)cccc1Cl | · | 14.0% | · | i | i | -0.9%
O=C(NCCCc1ccccc1)c1nn(-c2ccccc2)nc1CO | · | 27.2% | · | i | i | -13.9%
Cc1cccc(N2CCN(C(=O)c3ccc(CS(=O)Cc4ccc(Cl)cc4)o3)CC2)c1C (stereo not drawn) | ? | 6.4% | -1.1% | ? | i | -1.3%
CCOc1ccccc1NC(=O)c1cc2ccc3cccnc3c2[nH]1 | · | 17.1% | · | i | i | 154.0%
O=C(O)c1cc(Cl)c2ccccc2c1O | · | 4.0% | -9.5% | i | i | 28.2µM*
CCOC(=O)c1ccc(NC(=O)C(CC)Sc2nc3ccncc3[nH]2)cc1 (stereo not drawn) | · | 4.4% | · | i | i | -1.6%
c1cncc(CNc2ncnc3sc4c(c23)CCC4)c1 | -0.3% | -25.0%[0.397 µM] | -4.0% | i | i | ·
CC1(C)CC(=O)C(CC(=O)NC2CCCc3ccccc32)C(=O)C1 (stereo not drawn) | -0.3% | 25.1µM* | -2.5% | i | i | -0.5%
COc1ccc(CCNC(=O)c2c(C)nn(-c3ccc(F)cc3)c2-n2cccc2)cc1OC | ? | 20.4% | · | i | i | 0.2%
